The values that follow come from PubChem BioAssay (NCI).

Molecules are shown by their SMILES. The panel holds about 83,000 compounds, 20% with a hit somewhere; the sample as a whole holds those more often.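 48-hour exposure, single concentration, 96-well plates; percent growth endpoint where 0 means no net growth. Active: below 10.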 A number with no mark means an inactive call. The source made the active and inactive calls.

Test systems include DU-145 prostate; K-562 leukemia; MALME-3M melanoma; MDA-MB-231 breast; RXF 393 renal; SF-268 CNS; SF-295 CNS; SF-539 CNS; UACC-257 melanoma; M14 melanoma.
Holding throughout (experiment): NCI-60 one-dose screen, 48 h (100 = growth as untreated, 0 = no growth, -100 = all killed)
Holding throughout (details): 10 µM unless noted

As to `O=C1Nc2c(ccc(Cl)c2Cl)/C1=C\c1ccc(C(F)(F)F)cc1`, the growth is 97.3% in the experiment on DU-145 prostate; 32.8% with K-562 leukemia; 96.5% in the experiment on MALME-3M melanoma; 81.9% in the experiment on MDA-MB-231 breast; 77.4% in the experiment with RXF 393 renal; 91.6% in the experiment with SF-268 CNS. Moreover, the growth in the experiment on SF-295 CNS is 77.2%; with SF-539 CNS, 88.1%; with UACC-257 melanoma, 97.5%; in the experiment with M14 melanoma, 98%.

In the case of `CCOC(=O)c1csc(NC(=O)COc2cccc(/C=C3\CSc4ccccc4C3=O)c2)n1`, the growth was 87.1% in the experiment on DU-145 prostate; -64.3% (active) in the experiment with K-562 leukemia; -52.6% (active) in the experiment on MALME-3M melanoma; 59.2% with MDA-MB-231 breast; 64.9% with RXF 393 renal; -37.2% (active) in the experiment on SF-268 CNS. The growth was 93.7% in the experiment on SF-295 CNS, -89.1% (active) with SF-539 CNS, 84.5% in the experiment on UACC-257 melanoma and -58.5% (active) with M14 melanoma.

`CCOC(=O)n1cc(-c2nonc2-c2cn(C)c3ncccc23)c2cc(F)ccc21`: the growth with DU-145 prostate was 91.1%; in the experiment on K-562 leukemia, 61.2%; in the experiment with MALME-3M melanoma, 84.4%; with MDA-MB-231 breast, 68.2%; with RXF 393 renal, 78.3%; in the experiment with SF-268 CNS, 74.2%. For the same molecule, the growth is 76% in the experiment with SF-295 CNS, 77.9% in the experiment on SF-539 CNS, 91.2% in the experiment on UACC-257 melanoma and 93.8% with M14 melanoma.

On to `CCCCn1c(-c2ccc(C(=O)O/N=C(\N)c3ccc4ccccc4c3)cc2)nc(-c2ccccc2)c1-c1ccccc1`, for which the growth in the experiment with DU-145 prostate is 65.3%; in the experiment on K-562 leukemia, 11.9%; with MALME-3M melanoma it was 93.4%; in the experiment on MDA-MB-231 breast it was 70%; in the experiment on RXF 393 renal, 58.2%; in the experiment on SF-268 CNS it was 48.9%. Besides, the growth in the experiment with SF-295 CNS is 81%; in the experiment with SF-539 CNS, 81.3%; in the experiment with UACC-257 melanoma, 98.3%; in the experiment on M14 melanoma, 82.6%.

Turning to `NNCCc1ccc(NC(=O)CCCc2ccc(/C=C/C(=O)NO)cc2)cc1`, the growth was 72.6% in the experiment on DU-145 prostate; 7.74% (active) in the experiment on K-562 leukemia; 39.4% in the experiment on MALME-3M melanoma; 42.3% in the experiment with MDA-MB-231 breast; 63.6% with RXF 393 renal; 45.3% with SF-268 CNS. Further, the growth is 77.7% in the experiment with SF-295 CNS, 53.3% in the experiment on SF-539 CNS, 51.7% in the experiment on UACC-257 melanoma and 61.1% in the experiment with M14 melanoma.

With `c1ccc(CCNc2ncnc3[nH]ncc23)cc1`, the growth in the experiment on DU-145 prostate is 109%; in the experiment on K-562 leukemia, 94.6%; in the experiment on MALME-3M melanoma, 114%; in the experiment on MDA-MB-231 breast it was 93.2%; in the experiment on RXF 393 renal, 93.2%; with SF-268 CNS, 109%. Moreover, the growth was 102% in the experiment on SF-295 CNS, 116% in the experiment with SF-539 CNS, 96.5% in the experiment with UACC-257 melanoma and 104% in the experiment with M14 melanoma.

In the case of `Cc1ccc(NC(=O)/C=C/c2ccccc2)c(C(N)=O)c1`, the growth with DU-145 prostate was -8.15% (active); in the experiment on K-562 leukemia, 13.1%; in the experiment on MALME-3M melanoma, 96.6%; in the experiment on MDA-MB-231 breast, 52.5%; in the experiment with RXF 393 renal, -9.67% (active); in the experiment with SF-268 CNS, 43.3%. For the same molecule, the growth with SF-295 CNS is 15.2%; in the experiment on SF-539 CNS it was 0.356% (active); with UACC-257 melanoma it was 63.2%; with M14 melanoma it was 27%.

Consider `CCOC(=O)c1c(C)oc2ncnc(N3CCN(C(=O)COc4ccc(SC)cc4)CC3)c12`, for which the growth is 99.6% in the experiment with DU-145 prostate; 82.4% in the experiment on K-562 leukemia; 105% with MALME-3M melanoma; 88.6% with MDA-MB-231 breast; 99.7% in the experiment on RXF 393 renal; 92.7% in the experiment on SF-268 CNS. In addition, the growth is 88.2% with SF-295 CNS, 93.5% in the experiment with SF-539 CNS, 95% in the experiment on UACC-257 melanoma and 97.9% in the experiment with M14 melanoma.

On to `COc1ccc(S(=O)(=O)N2CCN(C)CC2)cc1NC(=O)c1[nH]c(C)c2c1CCCCC2=O`, for which the growth in the experiment with DU-145 prostate was 87.1%; in the experiment with K-562 leukemia it was 46.9%; with MALME-3M melanoma it was 52%; in the experiment with MDA-MB-231 breast it was 51.1%; in the experiment on RXF 393 renal it was 84.3%; in the experiment on SF-268 CNS, 82%. Moreover, the growth in the experiment with SF-295 CNS was 54.7%; with SF-539 CNS it was 52.5%; with UACC-257 melanoma it was 57.9%; with M14 melanoma it was 54.4%.

For the molecule `c1ccc(-c2c(-c3ccccc3)[n+](Cc3ccc4ccccc4c3)c(-c3ccc(-c4nc5ccccc5s4)cc3)n2Cc2ccc3ccccc3c2)cc1`, the growth is -95.4% (active) in the experiment on DU-145 prostate; -25.2% (active) in the experiment with K-562 leukemia; -78% (active) with MALME-3M melanoma; -84.3% (active) in the experiment on MDA-MB-231 breast; -95.6% (active) in the experiment with RXF 393 renal; -76.9% (active) in the experiment with SF-268 CNS. Further, the growth was -99.6% (active) in the experiment with SF-295 CNS, -88.9% (active) in the experiment on SF-539 CNS, -87.5% (active) in the experiment with UACC-257 melanoma and -80.4% (active) in the experiment on M14 melanoma.

For the molecule `O=C(Nc1cccc2[nH]c(C(F)(F)F)nc12)c1ccc(-n2cnnn2)cc1`, the growth in the experiment on DU-145 prostate is 102%; with K-562 leukemia it was 21.5%; in the experiment with MALME-3M melanoma, 84.5%; in the experiment on MDA-MB-231 breast it was 93.1%; in the experiment with RXF 393 renal, 96.1%; in the experiment with SF-268 CNS, 96%. Moreover, the growth with SF-295 CNS was 92.5%; in the experiment on SF-539 CNS, 103%; in the experiment with UACC-257 melanoma, 107%; with M14 melanoma, 107%.

For the molecule `COc1ccc(S(=O)(=O)N2CCCCCC2)cc1NC(=O)c1[nH]c(C)c2c1CCCCC2=O`, the growth in the experiment on DU-145 prostate is 58%; in the experiment with K-562 leukemia it was 21.4%; in the experiment on MALME-3M melanoma, 55.6%; in the experiment with MDA-MB-231 breast, 36.3%; with RXF 393 renal it was 34.7%; in the experiment with SF-268 CNS, 52.8%. In addition, the growth in the experiment with SF-295 CNS is 25.5%; in the experiment with SF-539 CNS, 29.9%; in the experiment on UACC-257 melanoma, 34.5%; in the experiment on M14 melanoma, 42.8%.

With `CCOC(=O)c1c(C)oc2ncnc(N3CCN(C(=S)Nc4ccccc4)CC3)c12`, the growth is 101% with DU-145 prostate; 85% in the experiment with K-562 leukemia; 99.9% in the experiment with MALME-3M melanoma; 89.1% in the experiment with MDA-MB-231 breast; 90.8% in the experiment with RXF 393 renal; 94.1% in the experiment with SF-268 CNS. Moreover, the growth in the experiment with SF-295 CNS is 96%; in the experiment with SF-539 CNS, 91.8%; in the experiment with UACC-257 melanoma, 98%; in the experiment with M14 melanoma, 104%.
